Results filed as inconclusive are left out. Calls of active or inactive are those of the source. The call rests on the fitted dose curve; in most records, active means well fitted cell-killing curve with a large enough effect; inconclusive means small, poorly fitted or top-dose-only effect, or effect the other way; inactive means no such curve, though single readings can be large or run the other way.
Experiments:
[1] = Quantitative High-Throughput drug screen in 47 multiple myeloma cell lines against the NCATS MIPE library collection: FR4_PLB cell viability assay (AID 1918924; further: nearly all actives have a fitted effect of over 35% in size)
Method in brief: (§1)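 qHTS of the MIPE 4.0 collection: 500 myeloma cells/well, 48 h drug exposure at 37C in 5% CO2, then CellTiter-Glo for 5 min at room temperature before luminescence reading.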

[2] = Quantitative High-Throughput drug screen in 47 multiple myeloma cell lines against the NCATS MIPE library collection: Delta47_JCRB cell viability assay (AID 1918925; further: nearly all actives have a fitted effect of over 45% in size)
Method in brief: (§2)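 Inhibition of cell viability is measured here. Each line was plated at 500 cells per well, treated with MIPE 4.0 drugs, kept 48 hours at 37C, then assayed for ATP content by CellTiter-Glo luminescence.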

[3] = Quantitative High-Throughput drug screen in 47 multiple myeloma cell lines against the NCATS MIPE library collection: EJM_DSMZ cell viability assay (AID 1918926; further: nearly all actives have a fitted effect of over 30% in size)
Method in brief: as §2

[4] = Quantitative High-Throughput drug screen in 47 multiple myeloma cell lines against the NCATS MIPE library collection: AMO1_DSMZ cell viability assay (AID 1918927; further: nearly all actives have a fitted effect of over 30% in size)
Method in brief: as §2

[5] = Quantitative High-Throughput drug screen in 47 multiple myeloma cell lines against the NCATS MIPE library collection: ARP1_JJKsccF8 cell viability assay (AID 1918928; further: nearly all actives have a fitted effect of over 40% in size)
Method in brief: (§3)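 500 cells/well; MIPE 4.0 library pinned in; 48 h, 37 °C, 5% CO2; CellTiter-Glo ATP luminescence. Controls: DMSO = 100% viability, medium only = 0%.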

[6] = Quantitative High-Throughput drug screen in 47 multiple myeloma cell lines against the NCATS MIPE library collection: ARD_JJKsccE7 cell viability assay (AID 1918929)
Method in brief: as §2

[7] = Quantitative High-Throughput drug screen in 47 multiple myeloma cell lines against the NCATS MIPE library collection: Karpas620_DSMZ cell viability assay (AID 1918959); further: nearly all actives have a fitted effect of over 30% in size
Method in brief: as §1

[8] = Quantitative High-Throughput drug screen in 47 multiple myeloma cell lines against the NCATS MIPE library collection: KMM1_JCRB cell viability assay (AID 1918960); further: nearly all actives have a fitted effect of over 30% in size
Method in brief: as §3

[9] = Quantitative High-Throughput drug screen in 47 multiple myeloma cell lines against the NCATS MIPE library collection: Karpas417_ECACC cell viability assay (AID 1918961); details: Karpas417 myeloma viability, CellTiter-Glo ATP luminescence, 48 h; viability (% of DMSO): at 45.8 µM (top of the series)
Method in brief: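 Luminescent ATP measurement with CellTiter-Glo gives viability, scaled between DMSO-only wells (100%) and media-only wells (0%). Cells, 500 per well, faced library compounds for 48 hours at 37C.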
Potency means the concentration at half of the fitted maximal effect.

Row | SMILES | Potency [1] | Potency [2] | Potency [3] | Potency [4] | Potency [5] | Potency [6] | Potency [7] | Potency [8] | Potency [9]
1 | Cn1cc(CNCC2CCN(c3ncc(C(=O)NO)cn3)CC2)c2ccccc21 | 0.0264 µM (active) | 74.3 nM (active) | 0.0526 µM (active) | 52.6 nM (active) | 0.0166 µM (active) | 52.6 nM (active) | 0.105 µM (active) | 41.8 nM (active) | 16.6 nM (active)
2 | COc1ccc2c(c1OC)C(=O)OC2[C@H]1c2c(cc3c(c2OC)OCO3)CCN1C (stereo partly specified) | 0.0526 µM (active) | 187 nM (active) | 2.09 µM (active) | 74.3 nM (active) | 0.0526 µM (active) | 74.3 nM (active) | 0.0264 µM (active) | 148 nM (active) | 2090 nM (active)
3 | O=C1CSC(=O)N1C(CCc1ccncc1)COc1ccc(-c2cccc([N+](=O)[O-])c2)cc1 (stereo unspecified) | 18.7 µM (active) | 4180 nM (active) | 0.935 µM (active) | inactive | 3.32 µM (active) | inactive | inactive | inactive | 46.9 nM (active)
4 | CCNC(=O)c1cc2c(-c3cc(OCCN4CCCC4)c(Cl)cc3Cl)nc(N)nc2s1 | 1.48 µM (active) | 1050 nM (active) | 2.09 µM (active) | 935 nM (active) | 1.66 µM (active) | 526 nM (active) | 1.05 µM (active) | 590 nM (active) | 590 nM (active)
5 | CC(=O)O[C@@]12CO[C@H]1C[C@H](O)[C@@]1(C)C(=O)[C@H](O)C3=C(C)[C@@H](OC(=O)C(O)[C@@H](NC(=O)OC(C)(C)C)c4ccccc4)C[C@@](O)([C@@H](OC(=O)c4ccccc4)[C@@H]21)C3(C)C (stereo partly specified) | inactive | inactive | inactive | inactive | inactive | inactive |  | inactive | 
6 | Cn1cc(-c2cnn3c(N)c(Br)c([C@H]4CCCNC4)nc23)cn1 | 0.132 µM (active) | 743 nM (active) | 0.372 µM (active) | 1480 nM (active) | 3.32 µM (active) | 1050 nM (active) |  | 372 nM (active) | 132 nM (active)
7 | COc1ccc([C@@H]2CNC(=O)C2)cc1OC1CCCC1 | inactive | 3720 nM (active) | inactive | inactive | inactive |  | inactive |  | 
8 | CC[C@H]1OC(=O)[C@H](C)[C@@H](O[C@H]2C[C@@](C)(OC)[C@@H](O)[C@H](C)O2)[C@H](C)[C@@H](O[C@@H]2O[C@H](C)C[C@H](N(C)C)[C@@H]2O)[C@](C)(OC)C[C@@H](C)C(=O)[C@H](C)[C@@H](O)[C@]1(C)O | inactive | inactive | inactive | inactive | inactive |  | inactive | inactive | 
9 | OCCN1C[C@H](O)[C@@H](O)[C@H](O)[C@@H]1CO | inactive | inactive | inactive | inactive | inactive |  | inactive |  | 
10 | CC(=O)N[C@H]1[C@@H]([C@H](O)[C@H](O)CO)OC(C(=O)O)=C[C@@H]1N=C(N)N | inactive | inactive | inactive | inactive | inactive |  | inactive |  | 
11 | CC1(C)CC(O)CC(C)(C)N1[O] | inactive | inactive | inactive | inactive | inactive |  | inactive | inactive | 
12 | COc1cc(C=CC(=O)CC(=O)C=Cc2ccc(O)c(OC)c2)ccc1O | 10.8 µM (active) | 4290 nM (active) | 21.5 µM (active) | 5400 nM (active) | 8.55 µM (active) | 6050 nM (active) | 3.4 µM (active) | 4810 nM (active) | 4810 nM (active)
13 | CCNC(=O)Nc1ccc(-c2nc3c(c(N4CCOC[C@H]4C)n2)CCN(C2COC2)C3)cc1 | 0.935 µM (active) | 743 nM (active) | 7.43 µM (active) | 1320 nM (active) | 0.743 µM (active) | 1050 nM (active) | 16.6 µM (active) | 332 nM (active) | 83.3 nM (active)
14 | C[C@H](NC(=O)C(C#N)=Cc1cccc(Br)n1)c1ccccc1 | 3.72 µM (active) | 2090 nM (active) | 1.66 µM (active) | 13200 nM (active) | 5.9 µM (active) |  | 11.8 µM (active) | 10500 nM (active) | 
15 | Nc1nc2c(c(=O)[nH]1)N(C=O)[C@H](CNc1ccc(C(=O)N[C@@H](CCC(=O)O)C(=O)O)cc1)CN2 | inactive | inactive | inactive | inactive | inactive |  | inactive | inactive | 
16 | CCOc1cc2ncc(C#N)c(Nc3ccc(OCc4ccccn4)c(Cl)c3)c2cc1NC(=O)C=CCN(C)C | 2.35 µM (active) | 590 nM (active) | 0.372 µM (active) | 93.5 nM (active) | 14.8 µM (active) | 662 nM (active) |  | 935 nM (active) | 
17 | C[C@@H](Oc1ccc2[nH]nc(C=Cc3cnn(CCO)c3)c2c1)c1c(Cl)cncc1Cl | 26.4 µM (active) | 469 nM (active) | 4.18 µM (active) | inactive | 5.26 µM (active) | inactive |  | inactive | 
18 | CC(C)[C@H](CO)Nc1nc(Nc2cccc(Cl)c2)c2ncn(C(C)C)c2n1 | 16.6 µM (active) | 18700 nM (active) | 23.5 µM (active) | inactive | 23.5 µM (active) |  | inactive | inactive | 
19 | CC(C=CC(=O)NO)=C[C@@H](C)C(=O)c1ccc(N(C)C)cc1 | 0.332 µM (active) | 235 nM (active) | 0.469 µM (active) | 235 nM (active) | 0.209 µM (active) | 264 nM (active) | 0.418 µM (active) |  | 105 nM (active)
20 | NC(=O)Nc1cc(-c2ccc(CN3CCOCC3)cc2)sc1C(N)=O | 18.7 µM (active) | 2090 nM (active) | 20.9 µM (active) | 2960 nM (active) | 18.7 µM (active) | 935 nM (active) | 6.62 µM (active) | 4180 nM (active) | 83.3 nM (active)
21 | CC(=O)O[C@H]1C[C@@H]2CC[C@H]3[C@H]4C[C@H]([N+]5(C)CCCCC5)[C@@H](OC(C)=O)[C@@]4(C)CC[C@@H]3[C@@]2(C)C[C@H]1N1CCCCC1 | inactive | inactive | inactive | inactive | inactive | inactive |  | inactive | 
22 | CC(C)C[C@H](NC(=O)CNC(=O)c1cc(Cl)ccc1Cl)B1OC(=O)CC(CC(=O)O)(C(=O)O)O1 (stereo partly specified) | 0.0418 µM (active) | 33.2 nM (active) | 0.0833 µM (active) | 23.5 nM (active) | 0.0332 µM (active) |  | 0.0526 µM (active) | 41.8 nM (active) | 
23 | NC(=O)c1ncn([C@@H]2O[C@H](CO)[C@@H](O)[C@@H]2O)c1O | 18.7 µM (active) | inactive | inactive | inactive | 13.2 µM (active) |  | inactive | inactive | 
24 | O=C(O)CCCCC(CCSCc1ccccc1)SCc1ccccc1 (stereo unspecified) | inactive | inactive | inactive |  | inactive | 18700 nM (active) |  | 13200 nM (active) | 
25 | CC(=O)O[C@]1(C(C)=O)CC[C@H]2[C@@H]3C=C(C)C4=CC(=O)CC[C@]4(C)[C@@H]3CC[C@@]21C | inactive | 8330 nM (active) | inactive | 8330 nM (active) |  |  | 14.8 µM (active) |  | 
26 | Nc1nc(=O)n([C@H]2CSC(CO)O2)cc1F (stereo partly specified) | inactive | inactive | inactive |  | inactive |  | inactive | inactive | 

Source: PubChem BioAssay (NCATS)
